# Measured values published in PubChem BioAssay AID1159580 (chemical genetic matrix, 2015).
# Among all 5,500 compounds or so, about 2,000 (36%) were called active. About 18% were inconclusive and are not listed. This is one part of the list. Unmarked numbers belong to inactive results. Cut-off read from the data, not from the text of the source: active = normalized growth mostly below about 0.91 (no sharp cut-off); inconclusive = no clear call, values can overlap the other calls; inactive = mostly above about 0.92.
# Experiment: chemical genetic growth profiling, strain panel (AID 1159580);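 note: tested at 20 µM; growth read once vehicle control cultures reached saturation at 30 °C; 1 = growth at the plate median or of vehicle wells; lower values mean less growth of the strain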
# Conditions: growth OD
compound,measurement,setting,value
CC(=O)[C@@]1(O)CCC2C3CCC4=CC(=O)CC[C@]4(C)C3CC[C@@]21C (stereo partly drawn),normalized growth,"S. cerevisiae deletion strains, locus YJR066W, strain TOR1, hits give low values",0.93
same,normalized growth,"S. cerevisiae deletion strains, locus YKL009W, strain mrt4, hits give low values",0.995
same,normalized growth,"S. cerevisiae deletion strains, locus YKL068W, hits give low values",1.01
same,normalized growth,"S. cerevisiae deletion strains, locus YKL085W, strain MDH1 (second series), hits give low values",1.02
same,normalized growth,"S. cerevisiae deletion strains, locus YKL085W, strain MDH1, hits give low values",1.02
same,normalized growth,"S. cerevisiae deletion strains, locus YKL160W, strain elf1, hits give low values",0.997
same,normalized growth,"S. cerevisiae deletion strains, locus YKL190W, strain CNB1, hits give low values",0.998
same,normalized growth,"S. cerevisiae deletion strains, locus YKR001C, strain vps1, hits give low values",1.06
same,normalized growth,"S. cerevisiae deletion strains, locus YKR026C, strain gcn3, hits give low values",0.966
same,normalized growth,"S. cerevisiae deletion strains, locus YKR091W, strain srl3, hits give low values",0.991
same,normalized growth,"S. cerevisiae deletion strains, locus YLL001W, strain dnm1, hits give low values",0.98
same,normalized growth,"S. cerevisiae deletion strains, locus YLL026W, hits give low values",0.994
same,normalized growth,"S. cerevisiae deletion strains, locus YLL041C, strain sdh2, hits give low values",0.99
same,normalized growth,"S. cerevisiae deletion strains, locus YLR027C, strain aat2, hits give low values",1
same,normalized growth,"S. cerevisiae deletion strains, locus YLR039C, strain RIC1, hits give low values",0.841
same,normalized growth,"S. cerevisiae deletion strains, locus YLR058C, strain SHM2, hits give low values",0.987
same,normalized growth,"S. cerevisiae deletion strains, locus YLR102C, strain apc9, hits give low values",1.01
same,normalized growth,"S. cerevisiae deletion strains, locus YLR113W, strain HOG1, hits give low values",0.97
same,normalized growth,"S. cerevisiae deletion strains, locus YLR221C, strain rsa3, hits give low values",1
same,normalized growth,"S. cerevisiae deletion strains, locus YLR258W, strain gsy2, hits give low values",0.993
same,normalized growth,"S. cerevisiae deletion strains, locus YLR262C, strain YPT6 (second series), hits give low values",0.823 (active)
same,normalized growth,"S. cerevisiae deletion strains, locus YLR262C, strain YPT6, hits give low values",0.805
same,normalized growth,"S. cerevisiae deletion strains, locus YLR268W, strain sec22, hits give low values",1.01
same,normalized growth,"S. cerevisiae deletion strains, locus YLR320W, strain mms22, hits give low values",0.939
same,normalized growth,"S. cerevisiae deletion strains, locus YLR330W, strain CHS5, hits give low values",1
same,normalized growth,"S. cerevisiae deletion strains, locus YLR342W, strain FKS1 (second series), hits give low values",0.987
same,normalized growth,"S. cerevisiae deletion strains, locus YLR342W, strain FKS1, hits give low values",0.989
same,normalized growth,"S. cerevisiae deletion strains, locus YLR357W, strain rsc2, hits give low values",1.01
same,normalized growth,"S. cerevisiae deletion strains, locus YLR370C, strain arc18, hits give low values",0.984
same,normalized growth,"S. cerevisiae deletion strains, locus YLR371W, strain rom2, hits give low values",1.01
same,normalized growth,"S. cerevisiae deletion strains, locus YLR384C, strain iki3, hits give low values",1.01
same,normalized growth,"S. cerevisiae deletion strains, locus YLR418C, strain cdc73, hits give low values",1.01
same,normalized growth,"S. cerevisiae deletion strains, locus YML016C, strain PPZ1, hits give low values",0.986
same,normalized growth,"S. cerevisiae deletion strains, locus YML032C, strain rad52, hits give low values",0.981
same,normalized growth,"S. cerevisiae deletion strains, locus YML120C, strain ndi1, hits give low values",1.01
same,normalized growth,"S. cerevisiae deletion strains, locus YML124C, strain tub3, hits give low values",1
same,normalized growth,"S. cerevisiae deletion strains, locus YMR058W, strain fet3, hits give low values",0.996
same,normalized growth,"S. cerevisiae deletion strains, locus YMR078C, strain ctf18, hits give low values",0.992
same,normalized growth,"S. cerevisiae deletion strains, locus YMR125W, strain sto1, hits give low values",0.984
same,normalized growth,"S. cerevisiae deletion strains, locus YMR129W, hits give low values",0.982
same,normalized growth,"S. cerevisiae deletion strains, locus YMR205C, strain PFK2, hits give low values",0.957
same,normalized growth,"S. cerevisiae deletion strains, locus YMR223W, strain ubp8, hits give low values",0.995
same,normalized growth,"S. cerevisiae deletion strains, locus YMR231W, strain pep5, hits give low values",0.996
same,normalized growth,"S. cerevisiae deletion strains, locus YMR307W, strain GAS1, hits give low values",0.97
same,normalized growth,"S. cerevisiae deletion strains, locus YNL067W, strain RPL9B, hits give low values",0.999
same,normalized growth,"S. cerevisiae deletion strains, locus YNL071W, strain lat1, hits give low values",1
same,normalized growth,"S. cerevisiae deletion strains, locus YNL183C, strain NPR1, hits give low values",0.907
same,normalized growth,"S. cerevisiae deletion strains, locus YNL209W, strain ssb2, hits give low values",0.995
same,normalized growth,"S. cerevisiae deletion strains, locus YNL233W, strain BNI4, hits give low values",1
same,normalized growth,"S. cerevisiae deletion strains, locus YNL248C, strain rpa49, hits give low values",0.999
same,normalized growth,"S. cerevisiae deletion strains, locus YNL250W, strain rad50, hits give low values",1.01
same,normalized growth,"S. cerevisiae deletion strains, locus YNL271C, strain bni1, hits give low values",1
same,normalized growth,"S. cerevisiae deletion strains, locus YNL298W, strain CLA4, hits give low values",1.01
same,normalized growth,"S. cerevisiae deletion strains, locus YNL307C, strain MCK1, hits give low values",1.01
same,normalized growth,"S. cerevisiae deletion strains, locus YNL322C, strain KRE1 (second series), hits give low values",0.996
same,normalized growth,"S. cerevisiae deletion strains, locus YNL322C, strain KRE1, hits give low values",0.994
same,normalized growth,"S. cerevisiae deletion strains, locus YNR049C, strain mso1, hits give low values",0.988
same,normalized growth,"S. cerevisiae deletion strains, locus YNR052C, strain pop2, hits give low values",1
same,normalized growth,"S. cerevisiae deletion strains, locus YOL012C, strain htz1",0.769
same,normalized growth,"S. cerevisiae deletion strains, locus YOL147C, strain pex11, hits give low values",1.01
same,normalized growth,"S. cerevisiae deletion strains, locus YOR001W, strain rrp6, hits give low values",1
same,normalized growth,"S. cerevisiae deletion strains, locus YOR061W, strain CKA2, hits give low values",0.993
same,normalized growth,"S. cerevisiae deletion strains, locus YOR069W, strain VPS5, hits give low values",0.996
same,normalized growth,"S. cerevisiae deletion strains, locus YOR070C, strain gyp1, hits give low values",0.994
same,normalized growth,"S. cerevisiae deletion strains, locus YOR080W, strain dia2, hits give low values",0.991
same,normalized growth,"S. cerevisiae deletion strains, locus YOR083W, strain WHI5, hits give low values",1
same,normalized growth,"S. cerevisiae deletion strains, locus YOR106W, strain vam3, hits give low values",1.02
same,normalized growth,"S. cerevisiae deletion strains, locus YOR136W, strain idh2, hits give low values",1.01
same,normalized growth,"S. cerevisiae deletion strains, locus YOR144C, strain elg1, hits give low values",1
same,normalized growth,"S. cerevisiae deletion strains, locus YOR184W, strain ser1, hits give low values",0.943
same,normalized growth,"S. cerevisiae deletion strains, locus YOR231W, strain MKK1, hits give low values",0.965
same,normalized growth,"S. cerevisiae deletion strains, locus YOR265W, strain rbl2, hits give low values",1
same,normalized growth,"S. cerevisiae deletion strains, locus YOR270C, strain vph1, hits give low values",0.974
same,normalized growth,"S. cerevisiae deletion strains, locus YOR290C, strain snf2, hits give low values",0.953
same,normalized growth,"S. cerevisiae deletion strains, locus YOR316C, strain cot1, hits give low values",1
same,normalized growth,"S. cerevisiae deletion strains, locus YPL051W, strain arl3, hits give low values",0.995
same,normalized growth,"S. cerevisiae deletion strains, locus YPL055C, strain LGE1, hits give low values",1.02
same,normalized growth,"S. cerevisiae deletion strains, locus YPL078C, strain atp4, hits give low values",0.997
same,normalized growth,"S. cerevisiae deletion strains, locus YPL106C, strain sse1, hits give low values",1.02
same,normalized growth,"S. cerevisiae deletion strains, locus YPL240C, strain hsp82, hits give low values",0.987
same,normalized growth,"S. cerevisiae deletion strains, locus YPL241C, strain CIN2, hits give low values",0.995
same,normalized growth,"S. cerevisiae deletion strains, locus YPL256C, strain CLN2, hits give low values",0.96
same,normalized growth,"S. cerevisiae deletion strains, locus YPR119W, strain clb2, hits give low values",1
same,normalized growth,"S. cerevisiae deletion strains, locus YPR141C, strain kar3, hits give low values",0.992
same,normalized growth,"S. cerevisiae deletion strains, locus YPR163C, strain tif3, hits give low values",0.998
same,normalized growth,"S. cerevisiae deletion strains, locus YPR167C, strain met16, hits give low values",1
same,normalized growth,"S. cerevisiae deletion strains, strain wtn01, hits give low values",1.05
same,normalized growth,"S. cerevisiae strains, strain wild type, hits give low values",0.991
